# Screens: PubChem, National Center for Advancing Translational Sciences (NCATS)
# RORgamma inh = ROR gamma (mouse) transcription inhibition | hit rate 5.4% among 310,000 | AID 2551 | P51450 | Drosophila S2 Gal4-RORgamma UAS-luciferase reporter, 20 h | Potency, µM (titrated, usually from 53.6 µM), inactives show at the highest dose activity change, negative = inhibition, most hits filed as inhibitors; also: potency is read from the fitted curve at half-maximal effect; % is scaled to controls: 0 for no effect and ±100 for the full control effect; nearly all actives have a fitted effect of over 60% in size
# Target sequence (P51450 whole entry, looked up, the tested form may be a part): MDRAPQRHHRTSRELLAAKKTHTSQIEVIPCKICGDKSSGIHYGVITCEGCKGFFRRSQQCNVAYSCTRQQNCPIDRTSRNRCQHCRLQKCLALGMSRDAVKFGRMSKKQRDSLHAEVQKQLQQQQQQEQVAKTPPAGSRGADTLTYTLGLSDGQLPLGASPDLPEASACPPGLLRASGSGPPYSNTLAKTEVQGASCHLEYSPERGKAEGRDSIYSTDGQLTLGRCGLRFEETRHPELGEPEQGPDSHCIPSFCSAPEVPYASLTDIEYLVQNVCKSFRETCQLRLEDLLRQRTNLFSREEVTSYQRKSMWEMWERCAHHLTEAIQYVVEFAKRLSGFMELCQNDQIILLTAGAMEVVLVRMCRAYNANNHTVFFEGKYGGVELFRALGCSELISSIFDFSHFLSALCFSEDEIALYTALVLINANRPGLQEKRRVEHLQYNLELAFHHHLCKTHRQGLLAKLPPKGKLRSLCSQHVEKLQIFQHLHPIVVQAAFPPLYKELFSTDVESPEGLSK
#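 Luciferase reporter read in Schneider cells carrying Gal4-RORγ (mouse) and UAS-Photinus luciferase; cells given compound 1 h before 700 uM copper sulfate induction, then incubated 20 h at ambient temperature.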
# IL-1B inflam inh = blocks inflammasome-driven IL-1 beta release. activity change, % at 57.5 µM. THP-1 LPS/ATP IL-1B secretion, AlphaLISA, 16 h; hits give low values. hit rate 4.7% among 360,000. AID 743279; in the data active = activity change below about -50%; inconclusive = mostly about -30% to -49%; also: % is scaled to controls: 0 for no effect and ±100 for the full control effect
#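 Secreted IL-1B measured by AlphaLISA bead assay after 16 h compound exposure of THP-1 cells; compounds (final up to 57.5 uM) added 1 h before LPS (250 ng/mL) and ATP (1.25 mM) stimulation; lower signal means less secretion.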
# MCF10A rerep = DNA re-replication induction in MCF 10a cells; AID 624296; MCF 10A DNA re-replication, Hoechst nuclear intensity, 48 h; Potency, µM (series often up to 46.1 µM), inactives show at the highest dose activity, positive = re-replication, usual class: activators; hit rate 2.9% among 350,000; also: potency is read from the fitted curve at half-maximal effect; % of control where 0% means no effect; nearly all actives have a fitted effect of over 50% in size
# SW480 rerep = induces DNA re-replication in SW480 colon adenocarcinoma cells | SW480 DNA re-replication, Hoechst DNA content imaging, 48 h | Potency, µM (highest dose often 46.1 µM), without a hit: top-dose re-replication activation, actives largely listed as activators | hit rate 1.8% among 340,000; also: potency is read from the fitted curve at half-maximal effect; % of control where 0% means no effect; nearly all actives have a fitted effect of over 55% in size
#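 DNA re-replication was detected as more nuclei of elevated Hoechst intensity after 48 hr exposure to compound (23 nL pinned per well of 250 cells).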
# Gal4-VP16 FLuc = counter-screen for ROR gamma inhibitors: Gal4-VP16 reporter | Drosophila S2 Gal4-VP16 UAS-luciferase, luminescence, 20 h | Potency, µM (titrated, usually from 53.6 µM), for inactives: at the highest dose activity, negative = inhibition, actives largely listed as inhibitors | hit rate 3.5% among 310,000;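 also: Gal4-VP16 expression switched on by copper sulfate through the metallothionein promoter; potency is read from the fitted curve at half-maximal effect; % is scaled to controls: 0 for no effect and ±100 for the full control effect; nearly all actives have a fitted effect of over 50% in size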
# Starred values were filed as active, the others as inactive; ? = inconclusive; . = not tested or not shown; [ ] = dose if it differs, or a comment. This is a sample that favours compounds with a hit; in the whole collection about 11% have one here. Unless noted, calls follow the shape of the dose curve; as a rule, active = well fitted curve in the direction sought with a large enough effect; inconclusive = small, poorly fitted or top-dose-only effect, or another doubt; inactive = no such curve, though single readings can be large; an effect the other way counts as inactive or inconclusive.
SMILES,RORgamma inh,IL-1B inflam inh,MCF10A rerep,SW480 rerep,Gal4-VP16 FLuc
Clc1ccc(-n2ncc3c(NCCCn4ccnc4)ncnc32)cc1,36.7%,-17.7,121.4%[0.0737 µM],6.8%,-1.8%
O=C(COc1ccc(Cl)cc1)Nc1ccc(NC(=O)c2ccco2)cc1,-12.9%,-8.9,-3.2%,-4.8%,3.6%
CC(NC(=O)c1ccc(C(F)(F)F)cc1)C(c1ccccc1)N1CCOCC1 (centres undefined),40.4%,6.1,7.5%,13.2%,-10.9%
Cc1ccc(NC2=C(Cl)C(=O)c3ccccc3C2=O)cc1,?,-13.6,7.31µM*,4.11µM*,?
O=C(O)c1ccc(Sc2nnnn2-c2ccccc2)c([N+](=O)[O-])c1,-12.1%,0.0,14.3%,-7.1%,1.9%
CCOC(=O)C1=C(C)NC(=S)NC1c1ccc(C)s1 (centres undefined),8.91µM*,-10.8,-25.5%,-39.1%[1.84 µM],?
O=C(Cc1cccs1)NCc1cc(Cl)cc(Cl)c1,3.9%,?,19.1%,-3.2%,8.2%
O=C(COc1ccccc1Cl)N1CCc2ccccc21,-2.4%,-1.7,-8.0%,-5.4%,?
O=S(=O)(c1ccccc1)N(CC1CO1)c1cc(Cl)ccc1Cl (centres undefined),44.2%,-85.8*,-1.0%,-18.7%,1.8%
COc1ccc(C(=O)Nc2ccncc2)cc1[N+](=O)[O-],25.5%,-79.0*,2.3%,?,-24.8%
CCCCOC(=O)c1ccc(NC(=S)NC(=O)c2c(Cl)cnn2C)cc1,14.1µM*,1.5,20.1%,-6.3%,?
CCOC(=O)c1c(C)[nH]c(C(=O)OCC(=O)c2ccccc2)c1C,.,-12.8,5.4%,-4.1%,.
O=C(NCc1cccnc1)c1cc(C2CCCCN2S(=O)(=O)c2cccc3cccnc23)on1 (centres undefined),.,20.1,.,.,.
O=C(N/N=C/C=C\c1ccccc1[N+](=O)[O-])c1cccs1,14.1µM*,-18.0,5.5%,-1.8%,?
C[C@H](c1ccccc1)N1C[C@@H](COCc2ccccc2)Oc2cc(N3CC[C@@H](N(C)C)C3)ccc2S1(=O)=O,.,-5.8,.,.,.
COc1cccc(CC2(CO)CCN(CC3=CC[C@H]4C[C@@H]3C4(C)C)CC2)c1,-0.7%,-54.8*,?,?,-0.6%
COc1cccc(/C=C/c2ccc3cccc(O)c3n2)c1,3.55µM*,?,8.7%,?,11.2µM*
Cc1ccccc1C(=O)Nc1nnc(-c2cccnc2)o1,3.16µM*,17.6,9.7%,4.6%,5.01µM*
C/C(CCN1CCCCc2nc(C)c(C)cc21)=N\O[C@@H](C)CN1CCCCc2nc(C)c(C)cc21,17.5%[10 µM],.,23.1µM*,?,-2.2%[10 µM]
O=c1cc(/C=C/c2ccccc2)oc2c1ccc1ccccc12,-9.8%,-4.1,20.6µM*,-4.6%,?
COc1ccc(/C(C)=N/OC/C(O)=C(\C#N)c2nc3ccccc3[nH]2)cc1,?,21.7,-2.4%,-7.3%,-1.4%
Cc1cccc(C(=O)NC(=S)Nc2ccc(S(=O)(=O)N(C)c3ccccc3)cc2)c1,11.2µM*,23.8,?,1.7%,?
CCOc1ccccc1N(C(=O)c1ccccc1Cl)C1=NC(C)(C)CS1,17.8µM*,-7.5,0.4%,-0.7%,5.5%
c1ccc(COc2ccccc2CNC23CC4CC(CC(C4)C2)C3)cc1,?,-95.3*,23.2%,?,?
O=C(Oc1cccc2cccnc12)c1ccc(N2C(=O)C3C4CCC(C4)C3C2=O)cc1 (centres undefined),2.82µM*,-95.3*,14.6µM*,18.4µM*,5.01µM*
SMILES,RORgamma inh,IL-1B inflam inh,MCF10A rerep,SW480 rerep,Gal4-VP16 FLuc
CCOc1ccc(S(=O)(=O)O)c2cccnc12,-18.9%,.,7.9%,-4.2%,-18.1%
O=C(Nc1ccccc1)Nc1ccc(Cl)c([N+](=O)[O-])c1,?,7.0,14.6µM*,?,?
COc1cc2c(cc1OC)C(c1cccs1)N(C(=O)C(C)C)CC2 (centres undefined),-3.2%,10.2,1.2%,3.6%,0.6%
Cc1cc(C(=O)NCCCN2CCN(c3cc(Cl)ccc3C)CC2)n(-c2ccccc2)n1,31.3%,-8.7,?,?,1.3%
COc1ccc(/C=C/c2nc3ccccc3n2Cc2ccccc2OC)cc1,14.1µM*,-201.0*,16.4µM*,?,-83.9%
CS(=O)(=O)c1ccc(Cl)c(NC(=O)C2CCCCN2S(=O)(=O)c2ccccc2)c1 (centres undefined),.,-19.9,6.2%,1.2%,.
CCc1nc2c(OCc3c(C)noc3C)cccn2c1N(C)C(=O)c1ccccc1F,.,74.0,.,.,.
CCN(CC(=O)NCc1cccs1)C(=O)c1ccc(-c2cccc(C(F)(F)F)c2)o1,.,-79.5*,?,-160.7%,.
COc1cccc(Nc2nc(C(N)Cc3ccc(Cl)cc3)cs2)n1 (centres undefined),.,-67.0*,.,.,.
O=C(COC(=O)/C=C/c1ccc(OC(F)F)cc1)Nc1cccc(S(=O)(=O)N2CCOCC2)c1,.,-10.7,5.3%,2.3%,.
C#C[C@@]1(O)CC[C@@H]2[C@H]3CCC4=C/C(=N\O)CC[C@H]4[C@@H]3CC[C@]21CC,-12.6%,.,?,17.8%,-23.3%
CC(=O)Nc1ccc2ccc3cccc4ccc1c2c34,?,1.9,6.51µM*,20.6µM*,-1.5%
Cc1cc(C)n2[nH]c(=O)c(N=Nc3cccc(C(F)(F)F)c3)c2n1,12.6µM*,1.7,-3.1%,1.7%,?
Cc1ccc(/C(N)=N/OC(=O)c2cccc(Cn3cc(C(F)(F)F)ccc3=O)c2)cc1,-24.8%,-68.5*,?,1.7%,?
O=C(N/N=C/c1cc(Br)ccc1OC(=O)c1ccc(Br)cc1)c1ccncc1,2.82µM*,112.8,10.1%,?,5.01µM*
COc1ccccc1CNC(=S)NC1CCCC1,5.62µM*,-3.9,2.3%,-8.4%,7.08µM*
CCOc1ccccc1NC(=S)NC1CCCCC1,15.0%,-2.3,19.2%,4.4%,-6.2%
COc1cccc(-n2c(-c3ccc4[nH]c(C)c(C)c4c3)n[nH]c2=S)c1,?,-3.8,17.9%,-5.6%,5.2%
O=C(NC(=S)Nc1nc(-c2ccc(Br)cc2)cs1)c1cccnc1,1.12µM*,4.4,-7.3%,-1.2%,?
CC(C)C[C@H](NC(=O)[C@H](CO)NC(=O)[C@H](C)NC(=O)[C@H](CCCN=C(N)N)NC(=O)[C@H](CCCN=C(N)N)NC(=O)[C@@H](N)CC(C)C)C(=O)NCC(=O)O,-9.2%,.,.,.,1.9%
CC(=O)c1ccccc1NC(=O)COc1ccc(N(C)S(=O)(=O)c2ccc(C)c(C)c2)cc1,.,46.8,20.6µM*,6.1%,.
CCOc1ccc(N2CC(C(=O)N3CCN(C(=O)c4ccco4)CC3)CC2=O)cc1 (centres undefined),31.2%,-16.4,-1.8%,6.9%,7.2%
Cc1ccccc1N(C(=O)Cn1nnc(-c2cccs2)n1)C(C(=O)NCCC(C)C)c1ccco1 (centres undefined),32.6%,-50.9*,8.5%,?,1.9%
O=[N+]([O-])c1ccc(/C=C/c2ccc3ccccc3n2)cc1,?,-8.1,15.1%,-13.3%,?
